{"source": "PubChem BioAssay (NCI)", "note": "Compounds without any hit were thinned out: in the full panel of roughly 83,000, 20% have a hit.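 Values shown are percent growth following 48 h exposure of cells in 96-well plates to a single concentration of compound; below 10 was considered active.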 Unmarked numbers belong to inactive results. Calls of active or inactive are those of the source."}
{"test_system": "HL-60(TB) leukemia", "assay": "NCI-60 one-dose screen, 48 h (100 = growth as untreated, 0 = no growth, -100 = all killed)", "conditions": "10 µM unless noted"}
{"smiles": "Cc1nc2c(=O)nc3s/c(=C\\c4ccco4)c(=O)n3c2nc1C", "growth": "98%"}
{"smiles": "Cc1cccc(-c2nc(N(C)c3ccc4ncsc4c3)c3ccccc3n2)n1", "growth": "50.4%"}
{"smiles": "CCOC(=O)C1=C(N)Oc2c(sc3c(C)cccc23)C1c1ccc(F)cc1", "note": "(stereo not given)", "growth": "-39.3% (active)"}
{"smiles": "COC(=O)C(=Cc1ccccc1[N+](=O)[O-])C(=O)OC", "growth": "-48% (active)"}
{"smiles": "Cc1n(Cc2ccc3ccccc3n2)cc[n+]1Cc1ccc2ccccc2n1", "growth": "34.2%"}
{"smiles": "N=C(N)c1ccc(-c2ccc(-c3cccs3)s2)nc1", "growth": "-32.1% (active)"}
{"smiles": "CC(C)(C)[C@H](OCc1cn([C@H]2C[C@@H](O)[C@@H](CO)O2)c(=O)[nH]c1=O)c1ccc(C#Cc2ccccc2)cc1[N+](=O)[O-]", "growth": "70.4%"}
{"smiles": "Nc1nc(SCC2(CCl)COC2)c2[nH]cnc2n1", "growth": "105%"}
{"smiles": "O=C(NCCCl)NCCN1c2nc3ccccc3cc2Sc2cc3ccccc3nc21", "growth": "24.3%"}
{"smiles": "CCC12CCC3c4ccc(O)cc4CCC3C1CC(O)C2O", "note": "(stereo not given)", "growth": "63.1%"}
{"smiles": "Oc1ccc(N=Nc2ccccn2)c(O)c1", "growth": "-37.3% (active)"}
{"smiles": "CC(C)(C)NCC(O)COc1c(Br)c(Br)c(Br)c2c1OC(C)(C)C2", "note": "(stereo not given)", "growth": "-59.3% (active)"}
{"smiles": "Cc1ccc(-c2nc(C#N)c(S(=O)(=O)N(C)C)o2)cc1", "growth": "0.829% (active)"}
{"smiles": "Cc1ccccc1CNc1ncnc2[nH]ncc12", "growth": "49.2%"}
{"smiles": "COc1ccc2c(c1)c(-c1nc(-c3c[nH]c4ncccc34)cs1)cn2CCCN1CCOCC1", "growth": "17.4%"}
{"smiles": "CN1CCN(Cc2ccc(NC(=O)c3cccc(C#Cc4c(N)ncc5ccc(F)cc45)c3)cc2C(F)(F)F)CC1", "growth": "-53.7% (active)"}
{"smiles": "O=C(Cn1c2ccccc2c2ccncc21)N/N=C/c1cc(O)c(O)c(O)c1", "growth": "85.1%"}
{"smiles": "Cc1ccsc1/C=C/C1=NCCCN1C", "growth": "126%"}
{"smiles": "O=C(/C=C1\\C(=O)N(Cc2ccc([N+](=O)[O-])cc2)c2ccccc21)c1ccc(OCCN2CCCC2)cc1", "growth": "17.5%"}
{"smiles": "CN(C)CCCNCc1ccc(-c2ccc(F)c(Cl)c2)o1", "growth": "-4.95% (active)"}
{"smiles": "Cc1[nH]n(C(=S)Nc2nc3cc(Cl)c(F)cc3s2)c(=O)c1N=Nc1ccc(F)c(Cl)c1", "growth": "127%"}
{"smiles": "O=C1Nc2ccccc2/C1=C/c1c[nH]c2ccccc12", "growth": "102%"}
{"smiles": "Nc1ccc(-c2ccc(N)c(S(=O)(=O)O)c2)cc1S(=O)(=O)O", "growth": "91.4%"}
{"smiles": "CCOC(=O)C(=Cc1ccccc1[N+](=O)[O-])C(=O)OCC", "growth": "-26.5% (active)"}
{"smiles": "COc1ccc(C/C(C)=C(\\c2ccc(Cl)cc2)c2ccc(OCCN3CCCC3)cc2)cc1", "growth": "76.9%"}
{"smiles": "CCOC(=O)C/C(=C\\c1ccccc1)C(C)=O", "growth": "98.5%"}
{"smiles": "O=c1oc2ccccc2cc1-c1csc(N=Nc2c(O)[nH]c3ccc(Br)cc23)n1", "growth": "106%"}
{"smiles": "CCCCOc1nc2ccc(Cl)cc2cc1/C=C/C(=O)/C=C/c1ccc(OC)cc1", "growth": "89.5%"}
{"smiles": "O=C1OCC2=C1C(c1cccc(C(F)(F)F)c1)c1cc3c(cc1N2CCO)OCO3", "note": "(stereo not given)", "growth": "-24.9% (active)"}
{"smiles": "C=C(C)[C@@H]1CC[C@]2(C(N)=O)CC[C@]3(C)[C@H](CC[C@@H]4[C@@]5(C)C/C(=C/c6ccco6)C(=O)C(C)(C)[C@@H]5CC[C@]43C)[C@@H]12", "growth": "93.2%"}
{"smiles": "COc1cc(/C(C#N)=C/c2ccc3c(c2OC)OCO3)cc2c1OCO2", "growth": "26.9%"}
{"smiles": "COc1ccc(C2=NOC(CC(=O)N(CCO)CCO)C2)cc1OC1CCCC1", "note": "(stereo not given)", "growth": "110%"}
{"smiles": "Cc1cc(Cl)ccc1OC(C)C(=O)Nc1nnc(C2CC2)s1", "note": "(stereo not given)", "growth": "108%"}
{"smiles": "COc1nc2c(cc1S(=O)(=O)c1ccccc1)CCc1c-2cnn1-c1ccccc1", "growth": "58.7%"}
{"smiles": "Cc1ccc(-c2csc(/N=C3\\C(=O)Nc4ccccc43)n2)cc1", "growth": "-48% (active)"}
{"smiles": "Cn1cc(-c2csc(-c3cn(CCO)c4ccc(F)cc34)n2)c2cccnc21", "growth": "50.2%"}
{"smiles": "N#C/C(=C/C=C/c1ccccc1)S(=O)c1ccccc1", "note": "(stereo not given)", "growth": "-16.5% (active)"}
{"smiles": "COc1ccc(C2c3ccc4ccccc4c3Oc3nc(C)[nH]c(=O)c32)cc1", "note": "(stereo not given)", "growth": "99.3%"}
{"smiles": "O=C(O)c1cccc(N/C=C/C(=O)c2cc3cc(Br)ccc3oc2=O)c1", "growth": "99.8%"}
{"smiles": "CC[C@H](C)[C@@H]1NC(=O)[C@H]([C@@H](C)O)NC(=O)C(Cc2ccccc2)NC(=O)[C@@H]2CCCN2C(=O)C(C(C)C)NC(=O)C(Cc2ccccc2)NC(=O)CNC(=O)[C@@H]2CCCN2C1=O", "note": "(stereo not given in full)", "growth": "5.19% (active)"}
